{"source": "PubChem BioAssay (EPA / NIEHS)", "note": "Results filed as inconclusive are left out. Calls of active or inactive are those of the source. How the source made its calls: active means hit-call score of the fitted dose curve at least 0.9, where 1 is the maximum; inconclusive means response in the unintended direction; inactive means score below 0.9."}
{"molecular_target": "human AMP-activated Protein Kinase, alpha 1 (AMPKa1), PRKAA1 (gene 5562) (UniProt Q13131)", "sequence (Q13131 whole entry, looked up)": "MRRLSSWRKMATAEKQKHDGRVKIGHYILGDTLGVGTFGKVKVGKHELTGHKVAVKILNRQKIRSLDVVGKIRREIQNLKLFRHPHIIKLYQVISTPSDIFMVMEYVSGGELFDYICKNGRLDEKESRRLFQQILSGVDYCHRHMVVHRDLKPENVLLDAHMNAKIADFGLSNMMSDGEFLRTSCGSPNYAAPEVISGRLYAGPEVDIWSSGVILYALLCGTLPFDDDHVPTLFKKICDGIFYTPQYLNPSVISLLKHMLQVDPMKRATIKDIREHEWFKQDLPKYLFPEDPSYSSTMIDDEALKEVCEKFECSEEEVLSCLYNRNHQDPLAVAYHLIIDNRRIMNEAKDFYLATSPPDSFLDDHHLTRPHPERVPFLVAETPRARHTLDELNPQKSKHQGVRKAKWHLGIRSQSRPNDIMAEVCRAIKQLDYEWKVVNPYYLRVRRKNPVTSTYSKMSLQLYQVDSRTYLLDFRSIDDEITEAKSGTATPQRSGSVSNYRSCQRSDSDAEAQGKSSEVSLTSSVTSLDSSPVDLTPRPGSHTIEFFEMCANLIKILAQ", "assay": "NVS_ENZ_hAMPKa1: NovaScreen (NVS) Enzymatic Assay for human AMP-activated Protein Kinase, alpha 1 (AMPKa1) (AID 2283130)", "how_it_was_run": "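Compounds were screened in duplicate at 25 uM, and those reaching ~30% inhibition were titrated up to 50 uM. The enzyme was recombinant human AMPKα1, and kinase turnover was read by fluorescence/mobility shift 1 h post-dosing as loss of signal versus DMSO.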"}
{"smiles": "CCCCCCCCCCCCc1cccc(S(=O)(=O)O)c1", "outcome": "inactive"}
{"smiles": "N#Cc1cccnc1", "outcome": "inactive"}
{"smiles": "O=C(N[C@H]1CN2CCC1CC2)c1ccc2c(c1)OCCO2", "outcome": "inactive"}
{"smiles": "O=C(O)C1(c2ccc3c(c2)OC[C@H](Cc2ccc(-c4ccccc4)cc2)[C@H]3O)CCCC1", "outcome": "inactive"}
{"smiles": "CCCCCCCCCCCCOS(=O)(=O)O", "outcome": "inactive"}
{"smiles": "CC(C)O.CC(C)O.OCCN(CCO)CCO.OCCN(CCO)CCO.[Ti]", "AC50": "1.5 µM (active)"}
{"molecular_target": "human Caspase 2 (CASP2), CASP2 (gene 835) (UniProt P42575)", "sequence (P42575 whole entry, looked up)": "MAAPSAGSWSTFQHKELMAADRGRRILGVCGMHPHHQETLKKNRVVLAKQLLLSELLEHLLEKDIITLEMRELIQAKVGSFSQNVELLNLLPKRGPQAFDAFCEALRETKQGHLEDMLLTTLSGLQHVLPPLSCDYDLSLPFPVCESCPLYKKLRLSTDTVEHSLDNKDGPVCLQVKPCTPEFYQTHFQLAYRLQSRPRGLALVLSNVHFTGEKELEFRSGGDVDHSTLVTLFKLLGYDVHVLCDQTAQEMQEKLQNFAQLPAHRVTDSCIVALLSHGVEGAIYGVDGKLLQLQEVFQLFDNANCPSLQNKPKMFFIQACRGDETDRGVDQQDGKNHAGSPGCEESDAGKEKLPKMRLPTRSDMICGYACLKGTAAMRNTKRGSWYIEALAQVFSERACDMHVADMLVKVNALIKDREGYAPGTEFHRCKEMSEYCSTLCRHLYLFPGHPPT", "assay": "NVS_ENZ_hCASP2: NovaScreen (NVS) Enzymatic Assay for human Caspase 2 (CASP2) (AID 2283135)", "method": "NVS_ENZ_hCASP2 is a biochemical, single-readout assay that uses extracted gene-proteins from E. coli in a cell-free assay. Measurements were taken 1 hour after chemical dosing in a 96-well plate.NVS_ENZ_hCASP2 is one of one assay component(s) measured or calculated from the NVS_ENZ_hCASP2 assay. It is designed to make measurements of enzyme activity, a form of enzyme reporter, as detected with fluorescence intensity signals by Fluorescence technology.Data from the assay component NVS_ENZ_hCASP2 was analyzed into 1 assay endpoint. This assay endpoint, NVS_ENZ_hCASP2, was analyzed in the positive analysis fitting direction relative to DMSO as the negative control and baseline of activity. Using a type of enzyme reporter, loss-of-signal activity can be used to understand changes in the enzymatic activity as they relate to the gene CASP2. Furthermore, this assay endpoint can be referred to as a primary readout, because this assay has produced multiple assay endpoints where this one serves a enzymatic activity function. To generalize the intended target to other relatable targets, this assay endpoint is annotated to the protease intended target family, where the subfamily is cysteine protease.\nBinding assays used specific radioligands (tritiated, iodinated) with non-radioactive competitive displacement ligands in agonist or antagonist protocols (as indicated) and various reference compounds and inhibitors to titrate specific binding to receptors and transporters. Most enzyme assays (CYPs, kinases, phosphatases, proteases, HDACs) used recombinant protein and specific substrates (fluorescence mostly, some colorimetric and radioactive) and inhibitors, followed by a biochemical separation of substrate and product. All assays for the biochemical HTS were initially run in duplicate at a single concentration (10 uM for CYP450 assays and 25 uM for all others). […]"}
{"smiles": "O=C(N[C@H]1CN2CCC1CC2)c1ccc2c(c1)OCCO2", "outcome": "inactive"}
{"smiles": "Clc1cccc(Cl)c1Cl", "outcome": "inactive"}
{"smiles": "CC(C)O.CC(C)O.OCCN(CCO)CCO.OCCN(CCO)CCO.[Ti]", "AC50": "3.12 µM (active)"}
{"molecular_target": "human Acid Phosphatase 1 (ACP1), ACP1 (gene 52) (UniProt P24666)", "sequence (P24666 whole entry, looked up)": "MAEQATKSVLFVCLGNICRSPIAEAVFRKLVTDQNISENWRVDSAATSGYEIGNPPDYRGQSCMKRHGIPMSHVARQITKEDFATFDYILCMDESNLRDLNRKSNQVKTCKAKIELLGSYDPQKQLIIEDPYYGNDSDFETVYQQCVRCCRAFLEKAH", "assay": "NVS_ENZ_hACP1: NovaScreen (NVS) Enzymatic Assay for human Acid Phosphatase 1 (ACP1) (AID 2283136)", "how_it_was_run": "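Cell-free fluorescence read-out of phosphatase activity, substrate and product separated by mobility shift, taken 1.5 h after compound addition; protein produced in Sf9. Single 25 uM duplicate screen, followed by concentration series for actives, scored as signal loss relative to DMSO.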"}
{"smiles": "CCCCCCCCCCCCc1cccc(S(=O)(=O)O)c1", "outcome": "inactive"}
{"smiles": "N#Cc1cccnc1", "outcome": "inactive"}
{"smiles": "Clc1cccc(Cl)c1Cl", "outcome": "inactive"}
{"molecular_target": "human Caspase 5 (CASP5), CASP5 (gene 838) (UniProt P51878)", "sequence (P51878 whole entry, looked up)": "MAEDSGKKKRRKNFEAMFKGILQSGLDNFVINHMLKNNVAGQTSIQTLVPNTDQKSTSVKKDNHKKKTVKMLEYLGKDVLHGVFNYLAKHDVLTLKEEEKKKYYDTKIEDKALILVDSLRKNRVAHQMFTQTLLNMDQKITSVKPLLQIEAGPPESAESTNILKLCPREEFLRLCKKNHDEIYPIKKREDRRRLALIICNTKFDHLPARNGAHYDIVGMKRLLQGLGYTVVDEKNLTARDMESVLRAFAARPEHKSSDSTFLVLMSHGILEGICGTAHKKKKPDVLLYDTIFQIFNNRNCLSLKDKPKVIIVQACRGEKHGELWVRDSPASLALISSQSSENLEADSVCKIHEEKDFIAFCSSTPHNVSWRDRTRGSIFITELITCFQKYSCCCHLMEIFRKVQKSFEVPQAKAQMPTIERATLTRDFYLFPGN", "assay": "NVS_ENZ_hCASP5: NovaScreen (NVS) Enzymatic Assay for human Caspase 5 (CASP5) (AID 2283137)", "how_it_was_run": "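Fluorescent substrate readout of CASP5 activity (loss-of-signal), measured 2 h post-dose. Protein expressed in E. coli. Primary screen duplicate at 25 uM; actives meeting threshold (e.g., 30% inhibition) rerun singleton, max 50 uM.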"}
{"smiles": "O=c1oc2ccccc2c(O)c1C(CC(O)c1ccc(-c2ccc(Br)cc2)cc1)c1ccccc1", "note": "(centres undefined)", "AC50": "9.45 µM (active)"}
{"smiles": "Nc1ccc(N)cc1", "AC50": "5.42 µM (active)"}
{"smiles": "Nc1c(Oc2ccccc2)cc(O)c2c1C(=O)c1ccccc1C2=O", "AC50": "0.133 µM (active)"}
{"smiles": "CC(C)O.CC(C)O.OCCN(CCO)CCO.OCCN(CCO)CCO.[Ti]", "AC50": "1.81 µM (active)"}
{"molecular_target": "human AKT serine/threonine Kinase 1 (AKT1), AKT1 (gene 207) (UniProt P31749)", "sequence (P31749 whole entry, looked up)": "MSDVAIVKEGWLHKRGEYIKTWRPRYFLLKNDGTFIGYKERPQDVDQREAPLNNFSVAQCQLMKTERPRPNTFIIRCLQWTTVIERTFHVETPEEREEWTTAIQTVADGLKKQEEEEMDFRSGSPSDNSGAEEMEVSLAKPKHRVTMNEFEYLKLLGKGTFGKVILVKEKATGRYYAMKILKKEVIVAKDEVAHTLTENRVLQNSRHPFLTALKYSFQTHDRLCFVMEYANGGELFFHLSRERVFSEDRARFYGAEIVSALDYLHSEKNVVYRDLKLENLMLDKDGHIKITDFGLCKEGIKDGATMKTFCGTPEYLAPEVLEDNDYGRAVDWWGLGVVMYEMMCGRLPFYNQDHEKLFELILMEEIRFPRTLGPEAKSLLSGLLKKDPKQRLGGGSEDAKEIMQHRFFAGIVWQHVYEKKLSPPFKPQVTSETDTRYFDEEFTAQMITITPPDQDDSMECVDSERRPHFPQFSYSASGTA", "assay": "NVS_ENZ_hAKT1: NovaScreen (NVS) Enzymatic Assay for human AKT serine/threonine Kinase 1 (AKT1) (AID 2283138)", "method": "(§1) NVS_ENZ_hAKT1 is a biochemical, single-readout assay that uses extracted gene-proteins in a cell-free assay. Measurements were taken 1 hour after chemical dosing in a 384-well plate.NVS_ENZ_hAKT1 is one of one assay component(s) measured or calculated from the NVS_ENZ_hAKT1 assay. It is designed to make measurements of enzyme activity, a form of enzyme reporter, as detected with fluorescence intensity signals by Fluorescence and electrophoretic mobility shift technology.Data from the assay component NVS_ENZ_hAKT1 was analyzed into 1 assay endpoint. This assay endpoint, NVS_ENZ_hAKT1, was analyzed in the positive analysis fitting direction relative to DMSO as the negative control and baseline of activity. Using a type of enzyme reporter, loss-of-signal activity can be used to understand changes in the enzymatic activity as they relate to the gene AKT1. Furthermore, this assay endpoint can be referred to as a primary readout, because this assay has produced multiple assay endpoints where this one serves a enzymatic activity function. To generalize the intended target to other relatable targets, this assay endpoint is annotated to the kinase intended target family, where the subfamily is serine/threonine kinase.\n(§2) Binding assays used specific radioligands (tritiated, iodinated) with non-radioactive competitive displacement ligands in agonist or antagonist protocols (as indicated) and various reference compounds and inhibitors to titrate specific binding to receptors and transporters. Most enzyme assays (CYPs, kinases, phosphatases, proteases, HDACs) used recombinant protein and specific substrates (fluorescence mostly, some colorimetric and radioactive) and inhibitors, followed by a biochemical separation of substrate and product. All assays for the biochemical HTS were initially run in duplicate at a single concentration (10 uM for CYP450 assays and 25 uM for all others). Assay-chemical combinations meeting a pre-defined threshold (e.g., 30% inhibition and other criteria defined below) were then run in singleton concentration-response format with maximum concentration of 20 uM for CYPs and 50 uM for all others. Each assay was run with positive and negative controls, and concurrent controls on every plate. The follow-up (secondary) screen tested active chemical-pairs in concentration series, as well as a few additional assays not tested in the primary screen, some selected negative inactives, and several cases re-run in the concentration series for confirmatory purposes."}
{"smiles": "CCCCCCCCCCCCc1cccc(S(=O)(=O)O)c1", "AC50": "35 µM (active)"}
{"smiles": "COc1ccccc1N", "outcome": "inactive"}
{"smiles": "Oc1cc(Cl)c(Cl)cc1Cl", "outcome": "inactive"}
{"smiles": "CC(C)O.CC(C)O.OCCN(CCO)CCO.OCCN(CCO)CCO.[Ti]", "AC50": "0.00319 µM (active)"}
{"molecular_target": "human Beta-secretase (BACE), BACE1 (gene 23621) (UniProt P56817)", "sequence (P56817 whole entry, looked up)": "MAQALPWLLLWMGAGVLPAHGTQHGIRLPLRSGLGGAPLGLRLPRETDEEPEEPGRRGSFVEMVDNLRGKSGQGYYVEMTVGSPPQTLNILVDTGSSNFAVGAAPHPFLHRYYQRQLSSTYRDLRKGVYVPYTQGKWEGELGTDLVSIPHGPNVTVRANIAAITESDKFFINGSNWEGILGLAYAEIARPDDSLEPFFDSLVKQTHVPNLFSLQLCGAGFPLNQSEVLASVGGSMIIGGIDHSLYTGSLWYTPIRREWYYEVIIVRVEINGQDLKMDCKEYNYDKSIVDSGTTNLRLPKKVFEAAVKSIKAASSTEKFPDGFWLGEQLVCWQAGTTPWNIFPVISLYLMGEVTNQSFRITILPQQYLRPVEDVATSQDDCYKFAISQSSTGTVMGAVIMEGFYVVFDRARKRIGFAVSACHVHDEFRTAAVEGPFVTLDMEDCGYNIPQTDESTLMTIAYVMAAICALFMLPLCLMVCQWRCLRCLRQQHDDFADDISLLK", "assay": "NVS_ENZ_hBACE: NovaScreen (NVS) Enzymatic Assay for human Beta-secretase (BACE) (AID 2283140);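 further: hits are inhibitors that reduce fluorescent substrate signal versus DMSO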", "how_it_was_run": "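SF9-expressed enzyme, cell-free; fluorescent substrate readout after 1 h. Screened at 25 uM single concentration, duplicate; hits retested in concentration series. Activity relative to DMSO baseline, loss-of-signal.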"}
{"smiles": "O=C(Cc1ccccc1)OCCc1ccccc1", "AC50": "25 µM (active)"}
{"smiles": "CN(C)C(=S)S", "outcome": "inactive"}
{"smiles": "CCCCCCCCCCCCc1cccc(S(=O)(=O)O)c1", "AC50": "0.428 µM (active)"}
{"smiles": "O=C(N[C@H]1CN2CCC1CC2)c1ccc2c(c1)OCCO2", "outcome": "inactive"}
{"smiles": "Nc1ccc(N)cc1", "AC50": "15.1 µM (active)"}
{"smiles": "BrCCCCBr", "outcome": "inactive"}
{"smiles": "Nc1c(Oc2ccccc2)cc(O)c2c1C(=O)c1ccccc1C2=O", "AC50": "5.73 µM (active)"}
{"smiles": "CC(C)O.CC(C)O.OCCN(CCO)CCO.OCCN(CCO)CCO.[Ti]", "AC50": "7.67 µM (active)"}
{"molecular_target": "human Aurora Kinase A - serine/threonine-protein Kinase 6 (AurA), AURKA (gene 6790) (UniProt O14965)", "sequence (O14965 whole entry, looked up)": "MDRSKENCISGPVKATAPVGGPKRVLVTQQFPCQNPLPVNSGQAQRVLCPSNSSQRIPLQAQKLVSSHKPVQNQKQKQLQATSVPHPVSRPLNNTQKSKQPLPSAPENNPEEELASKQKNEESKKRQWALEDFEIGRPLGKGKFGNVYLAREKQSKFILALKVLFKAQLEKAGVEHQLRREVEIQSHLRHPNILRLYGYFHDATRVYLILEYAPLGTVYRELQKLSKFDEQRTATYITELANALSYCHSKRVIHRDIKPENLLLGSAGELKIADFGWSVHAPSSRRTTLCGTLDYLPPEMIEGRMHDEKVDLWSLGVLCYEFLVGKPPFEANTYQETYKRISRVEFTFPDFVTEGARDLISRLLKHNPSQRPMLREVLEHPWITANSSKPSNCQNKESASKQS", "assay": "NVS_ENZ_hAurA: NovaScreen (NVS) Enzymatic Assay for human Aurora Kinase A - serine/threonine-protein Kinase 6 (AurA) (AID 2283142)", "method": "as §1, with “NVS_ENZ_hAurA” for “NVS_ENZ_hAKT1”, “plate.NVS_ENZ_hAurA” for “plate.NVS_ENZ_hAKT1”, “NVS_ENZ_hAurA,” for “NVS_ENZ_hAKT1,”, “AURKA.” for “AKT1.”\nas §2"}
{"smiles": "CCCCCCCCCCCCc1cccc(S(=O)(=O)O)c1", "AC50": "16.1 µM (active)"}
{"smiles": "N#Cc1cccnc1", "outcome": "inactive"}
{"smiles": "O=C(N[C@H]1CN2CCC1CC2)c1ccc2c(c1)OCCO2", "outcome": "inactive"}
{"smiles": "CCCCCCCCCCCCOS(=O)(=O)O", "AC50": "28.5 µM (active)"}
{"smiles": "Clc1cccc(Cl)c1Cl", "outcome": "inactive"}
{"smiles": "CC(C)O.CC(C)O.OCCN(CCO)CCO.OCCN(CCO)CCO.[Ti]", "AC50": "4.96 µM (active)"}
